# ADAM10 inh – human ADAM10 inhibitors, primary screen, biochemical, QFRET, HTS. inhibition, % at 7 µM. recombinant ADAM10, EDANS/DABCYL FRET peptide cleavage, 3 h. AID 720582, 2013. 370,000 tested, 0.62% active. Disintegrin and metalloproteinase domain-containing protein 10 (Homo sapiens), O14672;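 active = inhibition above a per-campaign cutoff equal to the mean of compounds falling between control-based bounds plus 3 SD, cut at about 20% in these data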;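 note: 0% = DMSO wells while the 100% control is not disclosed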
# proKLK7 act – proKLK7 zymogen activators, primary screen, biochemical, fluorescence intensity; purified proKLK7, EDANS-DABCYL substrate fluorescence; 100% is mature enzyme control, 0% vehicle; activation, % at 7 µM; 370,000 tested, 0.9% active; AID 652039, 2013;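 active = activation above the mean of all tested compounds plus 3 SD, computed per campaign excluding outliers beyond control limits, cut at about 13% in these data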
# PLCb3 inh – human PLC-beta3 inhibitors, primary screen, biochemical, fluorescence | 370,000 tested, 0.18% active | 1-phosphatidylinositol 4,5-bisphosphate phosphodiesterase beta-3 (Homo sapiens), Q01970 | Purified PLC-beta3, fluorogenic substrate | inhibition, % at 12.2 µM | AID 720704, 2013;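 note: 0% = median of compound wells on plate and 100% = full blocker control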
# Target sequence (Q01970 whole entry, looked up): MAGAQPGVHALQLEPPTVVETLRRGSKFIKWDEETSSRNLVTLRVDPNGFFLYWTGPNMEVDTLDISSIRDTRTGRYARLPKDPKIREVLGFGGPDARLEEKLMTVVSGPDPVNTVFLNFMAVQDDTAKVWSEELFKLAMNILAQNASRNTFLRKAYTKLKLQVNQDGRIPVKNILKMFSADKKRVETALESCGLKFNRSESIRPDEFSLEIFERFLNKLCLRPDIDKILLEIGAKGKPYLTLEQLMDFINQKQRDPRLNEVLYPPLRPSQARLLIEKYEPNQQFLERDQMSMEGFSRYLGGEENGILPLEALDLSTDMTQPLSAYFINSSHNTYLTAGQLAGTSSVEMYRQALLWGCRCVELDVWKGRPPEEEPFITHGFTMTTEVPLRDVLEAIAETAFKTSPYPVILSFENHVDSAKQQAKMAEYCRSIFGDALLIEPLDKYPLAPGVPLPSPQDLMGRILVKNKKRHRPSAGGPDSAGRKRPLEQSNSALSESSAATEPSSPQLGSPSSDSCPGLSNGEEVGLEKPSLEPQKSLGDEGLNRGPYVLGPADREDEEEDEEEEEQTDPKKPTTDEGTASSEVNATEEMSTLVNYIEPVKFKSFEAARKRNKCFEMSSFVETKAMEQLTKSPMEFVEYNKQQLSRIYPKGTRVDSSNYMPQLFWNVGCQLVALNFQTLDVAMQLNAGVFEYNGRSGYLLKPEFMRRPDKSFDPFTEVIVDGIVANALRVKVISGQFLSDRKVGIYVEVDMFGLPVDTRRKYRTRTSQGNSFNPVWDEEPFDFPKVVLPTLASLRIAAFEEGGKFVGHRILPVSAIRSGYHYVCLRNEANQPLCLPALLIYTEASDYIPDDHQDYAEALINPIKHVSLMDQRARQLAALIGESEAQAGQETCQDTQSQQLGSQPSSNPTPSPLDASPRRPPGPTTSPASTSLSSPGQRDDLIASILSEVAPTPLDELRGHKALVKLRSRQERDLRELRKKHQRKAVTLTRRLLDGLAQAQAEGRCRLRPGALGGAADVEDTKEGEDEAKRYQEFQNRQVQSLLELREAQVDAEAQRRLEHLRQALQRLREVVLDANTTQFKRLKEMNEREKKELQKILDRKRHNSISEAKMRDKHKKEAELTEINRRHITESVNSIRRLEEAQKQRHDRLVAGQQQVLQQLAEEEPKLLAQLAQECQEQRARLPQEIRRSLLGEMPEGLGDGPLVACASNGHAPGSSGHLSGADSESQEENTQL
# sPLA2-III inh – human group III sPLA2 inhibitors, primary screen, biochemical, QFRET, BODIPY PC-A2 liposome substrate | Group 3 secretory phospholipase A2 (Homo sapiens), Q9NZ20 | QFRET BODIPY PC-A2 liposome hydrolysis, fluorescence | inhibition, % at 12.2 µM | 370,000 tested, 0.56% active;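 active = inhibition above mean plus 3 SD of compounds lying within the high and low control bounds, cut at about 19% in these data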;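 note: 0% = median of test compound wells and 100% = no enzyme DMSO wells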
# PLC-gamma1 inh – PLC-gamma1 enzyme inhibitors, primary screen, biochemical, fluorescence, purified enzyme; inhibition, % at 12.2 µM; 1-phosphatidylinositol 4,5-bisphosphate phosphodiesterase gamma-1 (Homo sapiens), P19174; fluorogenic substrate; 370,000 tested, 0.84% active; in the data active = inhibition above about 9.5%
# ADAM17 inh – ADAM17 inhibitors, primary screen, biochemical, QFRET. recombinant ADAM17, EDANS/DABCYL FRET peptide cleavage. inhibition, % at 6.95 µM. 370,000 tested, 0.83% active;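 active = inhibition above the mean of compounds lying between control limits plus 3 SD, set per campaign, cut at about 8.5% in these data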;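 note: 0% = DMSO-only wells as the low control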
# PLCgamma1 ctr – PLC-gamma1 enzyme inhibitors, counter-screen for PLC-beta3 inhibitor project, biochemical, fluorescence; shares compounds with PLC-gamma1 inh; purified PLC-gamma1, fluorogenic substrate; inhibition, % at 12.3 µM; 3,300 tested, 3.1% active; in the data active = inhibition above about 9.5%
# PLCb3 confirm – PLC-beta3 inhibitor confirmation, biochemical, fluorescence, purified enzyme | shares compounds with PLC-gamma1 inh | fluorogenic substrate fluorescence | inhibition, % at 12.3 µM | 3,300 tested, 1% active | AID 743261, 2014
# The depositor's hits bear a star; x = no result given; ! = not confirmed by another sample. An excerpt weighted towards active compounds, which were near 3.4% of everything screened. Cut-off read from the data, not from the text of the source, unless noted: active = inhibition above about 11%; inactive = the rest.
SMILES,ADAM10 inh,proKLK7 act,PLCb3 inh,sPLA2-III inh,PLC-gamma1 inh,ADAM17 inh,PLCgamma1 ctr,PLCb3 confirm
Cc1ccc(NC(=O)C2CCCN(S(=O)(=O)c3ccc4c(c3)oc(=O)n4C)C2)nc1 (configuration not stated),10,0,5,-2,9.8*,2,-5,-2
COc1cc(CNCC(C)C)c(Br)cc1OCC(=O)NCc1ccccc1,0,0,0,-8,-1,-1,x,x
Nc1nc(SCC(=O)Nc2ccccc2Oc2ccccc2)n[nH]1,13,0,12*,-7,8,7,-6,-5
Cn1c(NCCCN2CCOCC2)nc2c1c(=O)n(Cc1ccc(Cl)cc1Cl)c(=O)n2C,-5,0,3,-4,12*,0,-13,-3
Nc1nc(Nc2ccccc2F)nc(NCc2ccco2)c1[N+](=O)[O-],-2,0,-6,-5,13*,5,-2,-2
CCNC(=S)N1CCN(S(=O)(=O)c2cccc(C(F)(F)F)c2)CC1,-4,0,1,8,1,0,x,x
Cc1ccc(C(=O)NC(C)CCc2ccccc2)cc1[N+](=O)[O-] (configuration not stated),7,-1,3,-11,13*,8,-2,-2
Cc1[nH][nH]c(=O)c1C(c1ccc(-c2ccc(F)cc2)o1)c1c(C)[nH][nH]c1=O,12,0,3,-19,11*,5,-5,-1
COc1ccc(CCN2CC(C(=O)N(C)CC(=O)Nc3ccc(F)c(F)c3F)CC2=O)cc1OC (configuration not stated),-13,0,-1,16,11*,-1,-4,-1
COC(=O)c1ccc(NC(=O)CN2CCN(c3ccccc3)CC2)cc1,0,0,-7,13,12*,0,-8,-7
CC(C)Sc1cc(N2CCOCC2)nc(-c2ccc(Cl)cc2)n1,-9,-1,5,10,-1,6,x,x
Oc1ccccc1-c1cnc2cccnn12,-41,8,-141,8,-97,-10,x,x
O=C(CN1CCOCC1)Nc1cccc(C(F)(F)F)c1,2,1,-6,-5,1,1,x,x
O=C(c1ccccc1)N1CCN(c2ccc([N+](=O)[O-])c(NCc3cccnc3)c2)CC1,7,0,0,-1,9.7*,-1,-1,0
O=C(c1cc2cccc([N+](=O)[O-])c2oc1=O)N1CCOCC1,-12,-1,-5,17,12*,-5,-6,0
OCc1nc2ccccc2n1Cc1ccc(Cl)cc1,9,-1,1,2,10*,6,-10,-5
Cc1ccc(S(=O)(=O)N2CCC(C(=O)Nc3nnc(C4CCCC4)s3)CC2)cc1,0,0,7,3,15*,8,-2,-1
O=C(O)CCC(=O)Nc1cccc2cccnc12,-10,0,4,4,3,-1,x,x
O=C(Nc1ccccc1Oc1ccccc1)NC1CCCCN(Cc2cccc(Cl)c2)C1=O (configuration not stated),1,1,5,1,1,1,x,x
CCOC(=O)CNC(=O)Cc1ccc(Cl)cc1,10,0,-3,0,10*,1,-4,0
Cc1ccc2c(COC(=O)CNS(=O)(=O)c3ccccc3)cc(=O)oc2c1,-19,0,-6,6,1,-4,x,x
CCOC(=O)CC[C@H]1CC[C@]2(CCCN(S(=O)(=O)c3ccccc3)C2)O1,-7,0,2,2,0,-2,x,x
CC(C)C(NC(=O)OCc1ccccc1)C(=O)NCC(=O)OC(C)(C)C (configuration not stated),6,0,15*,10,2,7,8,3
c1coc(-c2nnc3sc(Cc4cccs4)nn23)c1,18,-2,-10,-11,20*,5,-6,-5
COC(=O)[C@]12C[C@H](CC(=O)N3CCCCC3)C(=O)N(Cc3ccccc3)C1=C[C@H](COCc1ccccc1)O[C@@H]2C,3,1,1,-9,-1,-2,x,x
SMILES,ADAM10 inh,proKLK7 act,PLCb3 inh,sPLA2-III inh,PLC-gamma1 inh,ADAM17 inh,PLCgamma1 ctr,PLCb3 confirm
O=C(NCc1ccccc1)[C@H]1CCCN1C(=O)[C@H]1CCCN1C(=O)c1ccccc1,-2,0,0,16,3,-2,x,x
COC(=O)c1cc(-c2cccc3ccccc23)c(=O)n2c1CCC2,-64,0,-12,3,-13,-20,x,x
C#CCOCCOCCOCCNc1nc(N2CCN(C(=O)[C@H](CCCCN)n3cc(CN)nn3)CC2)nc(N2CCN(C(=O)[C@H](CCCCN)n3cc([C@@H](N)[C@H](C)CC)nn3)CC2)n1,-2,-1,2,-1,3,-3,x,x
CCc1cccc2c(N=O)c(O)[nH]c12,7,0,1,-48,11*,-1,-2,1
CCC(CC)c1nnc(NC(=O)c2cc(C(=O)OC)cc([N+](=O)[O-])c2)s1,11,0,0,-11,12*,6,-4,-2
Cc1ccc(S(=O)(=O)N2CCCC(C(=O)NCc3ccco3)C2)cc1 (configuration not stated),4,0,4,-1,4,2,x,x
CC(=O)c1ccc(OCC(O)COc2ccc(C(C)=O)cc2)cc1,6,1,9,0,11*,5,1,4
CN=C1SC(CC(=O)NCCc2ccc(OC)c(OC)c2)C(=O)N1C (configuration not stated),-2,0,13*!,-1,11*!,6,9.5*,6
COC(=O)[C@]12C[C@H](CC(=O)NCc3cccc(C(F)(F)F)c3)C(=O)N(Cc3cccc4ccccc34)C1=C[C@H](COCc1ccccc1)O[C@@H]2C,12,0,0,-15,2,4,x,x
